# tim10-1 inh: growth inhibitors of tim10-1 mutant yeast | inhibition, % at 20 µM | actives 2.2% (n = 330,000) | S. cerevisiae tim10-1 ts strain growth, BacTiter-Glo, 24 h;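 active = inhibition of at least 40%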;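 also: mutant grown at 25 °C; 0% = DMSO wells with yeast and 100% = wells holding no yeast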
# TIM10 inh: growth inhibitors of TIM10 yeast strain; actives 1.4% (n = 330,000); AID 463195; inhibition, % at 10 µM; S. cerevisiae TIM10 strain growth, BacTiter-Glo luminescence, 24 h;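 active = inhibition of 40% or more at the single tested concentration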;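 also: wild-type TIM10 isogenic control strain grown at permissive 25 °C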
# SKKanGAS inh: inhibitors of SKKanGAS S. pyogenes growth in kanamycin (SK-promoter or general growth effect); BacTiter-Glo, 6 h; inhibition, % at 7.5 µM; actives 1.3% (n = 300,000);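 active = mean replicate score, as percent of positive control median, at least 50; inconclusive = mean below 50 but one replicate at or above 50; inactive = mean and every replicate below 50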;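 also: strain carries kanamycin resistance gene driven by streptokinase promoter and grows in 40 µg/ml kanamycin; loss of luminescence reflects streptokinase promoter inhibition or plain growth inhibition; 0% = median of DMSO wells and 100% = positive control at its reference dose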
# NALP1 inh: inhibitors of NALP1 inflammasome in yeast; inhibition, % at 10 µM; AID 2071; S. cerevisiae NALP1/ASC/caspase-1 growth, X-gal OD620, 72 h; actives 0.61% (n = 280,000); in the data active = inhibition mostly above about 24%, no sharp cut-off; inactive = mostly below about 32%
# tim23-1 inh: inhibits growth of tim23-1 mutant yeast; S. cerevisiae tim23-1 growth, BacTiter-Glo luminescence, 24 h; inhibition, % at 20 µM; actives 1.3% (n = 330,000);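 active = growth inhibition of the mutant yeast at or above 50%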;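 also: temperature-sensitive mutant grown at 25 °C; plate controls were DMSO-treated mutant yeast for no effect and medium wells lacking yeast for full effect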
# NLRP3 yeast inh: blocks the NALP3 inflammasome reconstituted in yeast; Yeast reconstituted NLRP3/ASC/caspase-1, beta-gal luminescence, 24 h; inhibition, % at 10 µM; actives 0.39% (n = 330,000); AID 2825;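 active = inhibition of 50% or more; inactive = inhibition below 50%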;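 also: plate controls were induced DMSO wells for no effect and uninduced yeast grown without galactose for full effect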
# tim10-1 confirm: confirmation of tim10-1 mutant yeast growth inhibitors. shares compounds with tim10-1 inh. S. cerevisiae tim10-1 ts strain growth, BacTiter-Glo, 24 h. inhibition, % at 20 µM. actives 56% (n = 7,400). AID 463213;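 active = inhibition of yeast growth at or above a set limit in either of two repeat tests at 20 µM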;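 also: tim10-1 mutant grown at permissive 25 °C to find synthetic lethal compounds; 0% = DMSO yeast wells and 100% = medium wells without yeast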
# TIM10 conf: TIM10 yeast growth inhibition, confirmed. AID 463215. shares compounds with TIM10 inh. inhibition, % at 10 µM. S. cerevisiae tim10 strain growth, BacTiter-Glo luminescence, 24 h. actives 63% (n = 4,600);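 active = inhibition of yeast growth at or above a set limit in either of two replicates at 10 µM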;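 also: this counterscreen used the strain with wild-type TIM10; 0% = yeast with DMSO and 100% = medium wells lacking yeast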
# Active calls of the source: *; ? = inconclusive; . = no result given. Most compounds without a hit are left out; they make up all but 4.9% or so of the library.
SMILES,tim10-1 inh,TIM10 inh,SKKanGAS inh,NALP1 inh,tim23-1 inh,NLRP3 yeast inh,tim10-1 confirm,TIM10 conf
CCCCNc1c(-c2ccc(SC(C)CC)c(OC)c2)nc2ccc(Cl)cn12 (stereo not given),23,19,.,.,31,23,.,.
CCN(CC)S(=O)(=O)c1ccc(N/N=C/c2ccc(OC)c(OC)c2OC)nc1,13,-4,3,18,-1,12,.,.
c1cc(C2CCCCC2)ccc1Oc1nc(N2CCOCC2)nc(N2CCOCC2)n1,44*,52*,18,11,10,-15,5,33*
COc1ccc(CCNC(=S)N2CCN(S(=O)(=O)c3ccc(C)cc3)CC2)cc1,4,-4,-1,.,21,23,.,.
Cc1cccc(C(=O)NC(=S)Nc2ccc(Cc3ccncc3)cc2)c1,48*,46*,26,2,30,7,31*,34*
O=C1CC(c2ccc3c(c2)OCCO3)Oc2ccc([N+](=O)[O-])cc21 (stereo not given),42*,45*,5,-5,47,9,39*,54*
COc1ccc2cc3cc(C(=O)Nc4ccccc4N4CCN(C)CC4)oc3nc2c1,55*,44*,3,-2,22,39,44*,-16
Cc1ccc(-c2csc(N3CCN(c4cc5c(cc4Cl)nc(C(C)N)n5CCCO)CC3)n2)cc1 (stereo not given),-15,3,4,13,-6,19,.,.
O=C(Nc1cccc(C(F)(F)F)c1)c1ccc(Cn2cc(Br)cn2)o1,43*,42*,8,2,45,13,35*,43*
CC(=O)N1CCN(c2nnc(-c3ccccc3)c3ccccc23)CC1,-46,-30,-2,-15,-58,1,.,.
CC1CN(c2nc3c(c(=O)n(Cc4ccc(Cl)c(Cl)c4)c(=O)n3C)n2C)CC(C)O1 (stereo not given),49*,45*,15,11,39,7,43*,33*
CC(=O)Nc1scc(C)c1-c1nc2ccccc2s1,21,16,-13,6,7,30,.,.
N#Cc1ccsc1NC(=O)c1cccc([N+](=O)[O-])c1,1,-8,6,-13,-18,17,.,.
O=[N+]([O-])c1cccnc1N1CCC(c2cc(-c3cccc(C(F)(F)F)c3)n[nH]2)CC1,43*,52*,100*,11,-4,19,30*,-17
Cc1cc(C)n2nc(C(F)(F)F)c(-c3ccccc3)c2n1,6,13,3,-6,30,21,.,.
Cc1ccc2c(c1)/C(=N/N1C(=O)c3ccccc3C1=O)C(=O)N2,30,8,-5,39,43,3,.,.
Cc1ccc(C(c2c(C)[nH][nH]c2=O)c2c(C)[nH][nH]c2=O)cc1,42*,11,-7,1,20,27,30,.
O=C(Sc1ccc(Cl)cc1)c1cccc(Cn2cc(C(F)(F)F)ccc2=O)c1,26,28,9,2,37,6,.,.
C/C(=N\NC(=S)NCc1ccccc1)c1cccc(Br)c1,42*,45*,56*,19,30,-5,27,24
CCOC(=O)c1c(N)sc2c(NC(C)=O)cccc12,-5,27,7,-7,15,8,.,.
Oc1ccc(C[C@@H]2CNC(=S)N2CCCCC2CCCCC2)cc1,53*,40*,25,-9,38,8,25,18
COc1ccc(CCNC(=O)c2ccc(Cl)c(S(=O)(=O)N3CCCC3)c2)cc1,12,1,.,.,30,4,.,.
Cc1ccc(C(=O)Nc2ccccc2C(=O)NCc2cccnc2)cc1,25,9,-5,7,11,9,.,.
COc1ccc(Nc2c(-c3ccc(C)cc3)nc3cnccn23)cc1,14,10,1,3,35,7,.,.
COC(=O)c1c(N2C(=O)CC(Sc3ccccc3C(=O)O)C2=O)sc2c1CCCC2 (stereo not given),46*,46*,5,-2,26,1,47*,17
SMILES,tim10-1 inh,TIM10 inh,SKKanGAS inh,NALP1 inh,tim23-1 inh,NLRP3 yeast inh,tim10-1 confirm,TIM10 conf
NC(=S)N/N=C/c1ccc(-c2ccccc2)o1,13,27,-12,2,11,24,.,.
C=CCc1cccc(/C=N/NC(=O)c2ccc3nc[nH]c3c2)c1O,44*,7,3,6,1,16,-2,.
CCc1ccc(S(=O)(=O)/N=C2\C=C(Nc3ccc(O)cc3)C(=O)c3ccccc32)cc1,64*,61*,109*,18,43,44,70*,93*
COc1cccc(-c2nc(=S)c3c(n2Cc2ccco2)CCCC3)c1,42*,20,18,-4,17,12,40*,.
COc1ccc(OC)c(N(CC(=O)NC2CCCC2)S(=O)(=O)c2ccc(OC)c(OC)c2)c1,7,7,1,12,10,6,.,.
COc1ccc(C2CC(c3ccccc3)=NN2c2ccc(Cl)c(C(=O)O)c2)cc1 (stereo not given),10,8,25,8,21,-2,.,.
O=C(/C=C/c1ccccc1)Nc1ncn[nH]1,49*,53*,-8,5,41,21,56*,48*
CC(C)Nc1nc(NC(C)C)nc(N(C)C(N)=O)n1,14,8,-1,10,5,7,.,.
CC(=O)OC(C)(C)C1Cc2cc3ccc(=O)oc3cc2O1 (stereo not given),19,-9,-5,21,5,11,.,.
C=CCC1(CC=C)CCCN1C(=O)c1cc(COc2ccc(C)nc2)on1,23,15,-1,9,28,14,.,.
COc1ccccc1/C=C1/SC(=S)N(C(C)C(=O)NC2C=CS(=O)(=O)C2)C1=O (stereo not given),19,13,5,-4,22,15,.,.
CCCc1cc(N2CCCC2)n2nc(C)c(-c3ccccc3)c2n1,47*,51*,6,32,46,28,23,19
O=C1/C(=C/c2ccncc2)CCc2ccccc21,50*,45*,21,.,47,8,56*,55*
O=C(CCCN1C(=O)/C(=C/c2ccccc2Cl)SC1=S)NCCCN1CCOCC1,44*,44*,23,-4,38,1,41*,46*
CCCc1cc(NCc2ccccn2)n2nc(C)c(-c3ccccc3)c2n1,43*,47*,94*,4,45,26,58*,76*
O=C(NCc1ccccc1)N1CCN(CCO)CC1,.,.,-3,.,.,.,.,.
CC1(C)CC2CC(C)(CN2C(=S)Nc2ccccc2)C1 (stereo not given),3,21,-4,2,32,-5,.,.
